# Results from PubChem BioAssay AID1159580 (chemical genetic matrix, 2015).
# About 2,000 (36%) of roughly 5,500 compounds were called active. Another 18% or so got no clear call; they are omitted. The list shows a part of the results. Unmarked numbers belong to inactive results. Rule as the data show it: active = normalized growth mostly below about 0.91 (no sharp cut-off); inconclusive = no clear call, values can overlap the other calls; inactive = mostly above about 0.92.
# Test: chemical genetic growth profiling, strain panel (AID 1159580);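 also: tested at 20 µM; growth read once vehicle control cultures reached saturation at 30 °C; 1 = growth at the plate median or of vehicle wells; lower values mean less growth of the strain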
# Settings: growth OD
structure (smiles),measurement,setting,value
CC(=O)c1cc(CC=C(C)C)c(O)c(CC=C(C)C)c1,normalized growth,"S. cerevisiae deletion strains, locus YJL187C, strain SWE1 (second series), active compounds read low",0.961
same,normalized growth,"S. cerevisiae deletion strains, locus YJL187C, strain SWE1, active compounds read low",1.01
same,normalized growth,"S. cerevisiae deletion strains, locus YJR043C, strain POL32, active compounds read low",0.998
same,normalized growth,"S. cerevisiae deletion strains, locus YKL009W, strain mrt4, active compounds read low",0.947
same,normalized growth,"S. cerevisiae deletion strains, locus YKL068W, active compounds read low",0.969
same,normalized growth,"S. cerevisiae deletion strains, locus YKL085W, strain MDH1 (second series), active compounds read low",0.967
same,normalized growth,"S. cerevisiae deletion strains, locus YKL085W, strain MDH1, active compounds read low",0.967
same,normalized growth,"S. cerevisiae deletion strains, locus YKL160W, strain elf1, active compounds read low",1
same,normalized growth,"S. cerevisiae deletion strains, locus YKR001C, strain vps1, active compounds read low",0.898 (active)
same,normalized growth,"S. cerevisiae deletion strains, locus YKR026C, strain gcn3, active compounds read low",1.01
same,normalized growth,"S. cerevisiae deletion strains, locus YKR091W, strain srl3, active compounds read low",1.01
same,normalized growth,"S. cerevisiae deletion strains, locus YLL001W, strain dnm1, active compounds read low",1
same,normalized growth,"S. cerevisiae deletion strains, locus YLL026W, active compounds read low",1.01
same,normalized growth,"S. cerevisiae deletion strains, locus YLL041C, strain sdh2, active compounds read low",1.01
same,normalized growth,"S. cerevisiae deletion strains, locus YLR027C, strain aat2, active compounds read low",1.01
same,normalized growth,"S. cerevisiae deletion strains, locus YLR039C, strain RIC1, active compounds read low",0.697
same,normalized growth,"S. cerevisiae deletion strains, locus YLR058C, strain SHM2, active compounds read low",0.982
same,normalized growth,"S. cerevisiae deletion strains, locus YLR102C, strain apc9, active compounds read low",0.964
same,normalized growth,"S. cerevisiae deletion strains, locus YLR221C, strain rsa3, active compounds read low",1
same,normalized growth,"S. cerevisiae deletion strains, locus YLR258W, strain gsy2, active compounds read low",1.01
same,normalized growth,"S. cerevisiae deletion strains, locus YLR262C, strain YPT6 (second series), active compounds read low",0.949
same,normalized growth,"S. cerevisiae deletion strains, locus YLR262C, strain YPT6, active compounds read low",0.747
same,normalized growth,"S. cerevisiae deletion strains, locus YLR268W, strain sec22, active compounds read low",0.924
same,normalized growth,"S. cerevisiae deletion strains, locus YLR320W, strain mms22, active compounds read low",1.01
same,normalized growth,"S. cerevisiae deletion strains, locus YLR330W, strain CHS5, active compounds read low",0.923
same,normalized growth,"S. cerevisiae deletion strains, locus YLR342W, strain FKS1 (second series), active compounds read low",1.03
same,normalized growth,"S. cerevisiae deletion strains, locus YLR342W, strain FKS1, active compounds read low",1.02
same,normalized growth,"S. cerevisiae deletion strains, locus YLR357W, strain rsc2, active compounds read low",1.04
same,normalized growth,"S. cerevisiae deletion strains, locus YLR370C, strain arc18, active compounds read low",1
same,normalized growth,"S. cerevisiae deletion strains, locus YLR371W, strain rom2, active compounds read low",0.968
same,normalized growth,"S. cerevisiae deletion strains, locus YLR384C, strain iki3, active compounds read low",1.01
same,normalized growth,"S. cerevisiae deletion strains, locus YLR418C, strain cdc73, active compounds read low",0.758 (active)
same,normalized growth,"S. cerevisiae deletion strains, locus YML016C, strain PPZ1, active compounds read low",0.992
same,normalized growth,"S. cerevisiae deletion strains, locus YML032C, strain rad52, active compounds read low",0.988
same,normalized growth,"S. cerevisiae deletion strains, locus YML120C, strain ndi1, active compounds read low",0.997
same,normalized growth,"S. cerevisiae deletion strains, locus YML124C, strain tub3, active compounds read low",0.965
same,normalized growth,"S. cerevisiae deletion strains, locus YMR058W, strain fet3, active compounds read low",1.01
same,normalized growth,"S. cerevisiae deletion strains, locus YMR078C, strain ctf18, active compounds read low",0.962
same,normalized growth,"S. cerevisiae deletion strains, locus YMR125W, strain sto1, active compounds read low",1.02
same,normalized growth,"S. cerevisiae deletion strains, locus YMR129W, active compounds read low",1.01
same,normalized growth,"S. cerevisiae deletion strains, locus YMR205C, strain PFK2, active compounds read low",1.01
same,normalized growth,"S. cerevisiae deletion strains, locus YMR223W, strain ubp8, active compounds read low",0.951
same,normalized growth,"S. cerevisiae deletion strains, locus YMR231W, strain pep5, active compounds read low",1.01
same,normalized growth,"S. cerevisiae deletion strains, locus YMR307W, strain GAS1, active compounds read low",0.833
same,normalized growth,"S. cerevisiae deletion strains, locus YNL067W, strain RPL9B, active compounds read low",0.925
same,normalized growth,"S. cerevisiae deletion strains, locus YNL071W, strain lat1, active compounds read low",1.01
same,normalized growth,"S. cerevisiae deletion strains, locus YNL128W, strain TEP1, active compounds read low",0.917
same,normalized growth,"S. cerevisiae deletion strains, locus YNL153C, strain GIM3, active compounds read low",0.985
same,normalized growth,"S. cerevisiae deletion strains, locus YNL209W, strain ssb2, active compounds read low",1.01
same,normalized growth,"S. cerevisiae deletion strains, locus YNL233W, strain BNI4, active compounds read low",0.953
same,normalized growth,"S. cerevisiae deletion strains, locus YNL248C, strain rpa49, active compounds read low",1.01
same,normalized growth,"S. cerevisiae deletion strains, locus YNL250W, strain rad50, active compounds read low",0.979
same,normalized growth,"S. cerevisiae deletion strains, locus YNL271C, strain bni1, active compounds read low",0.962
same,normalized growth,"S. cerevisiae deletion strains, locus YNL298W, strain CLA4, active compounds read low",0.979
same,normalized growth,"S. cerevisiae deletion strains, locus YNL307C, strain MCK1, active compounds read low",0.955
same,normalized growth,"S. cerevisiae deletion strains, locus YNL322C, strain KRE1 (second series), active compounds read low",1.01
same,normalized growth,"S. cerevisiae deletion strains, locus YNR049C, strain mso1, active compounds read low",1.01
same,normalized growth,"S. cerevisiae deletion strains, locus YNR052C, strain pop2, active compounds read low",0.989
same,normalized growth,"S. cerevisiae deletion strains, locus YOL006C, strain TOP1, active compounds read low",0.75
same,normalized growth,"S. cerevisiae deletion strains, locus YOL012C, strain htz1",0.849
same,normalized growth,"S. cerevisiae deletion strains, locus YOL147C, strain pex11, active compounds read low",0.981
same,normalized growth,"S. cerevisiae deletion strains, locus YOR001W, strain rrp6, active compounds read low",1.02
same,normalized growth,"S. cerevisiae deletion strains, locus YOR061W, strain CKA2, active compounds read low",0.978
same,normalized growth,"S. cerevisiae deletion strains, locus YOR069W, strain VPS5, active compounds read low",0.986
same,normalized growth,"S. cerevisiae deletion strains, locus YOR070C, strain gyp1, active compounds read low",1.02
same,normalized growth,"S. cerevisiae deletion strains, locus YOR080W, strain dia2, active compounds read low",1.02
same,normalized growth,"S. cerevisiae deletion strains, locus YOR083W, strain WHI5, active compounds read low",1
same,normalized growth,"S. cerevisiae deletion strains, locus YOR106W, strain vam3, active compounds read low",0.995
same,normalized growth,"S. cerevisiae deletion strains, locus YOR136W, strain idh2, active compounds read low",0.973
same,normalized growth,"S. cerevisiae deletion strains, locus YOR144C, strain elg1, active compounds read low",0.981
same,normalized growth,"S. cerevisiae deletion strains, locus YOR184W, strain ser1, active compounds read low",0.838 (active)
same,normalized growth,"S. cerevisiae deletion strains, locus YOR265W, strain rbl2, active compounds read low",1.02
same,normalized growth,"S. cerevisiae deletion strains, locus YOR270C, strain vph1, active compounds read low",0.949
same,normalized growth,"S. cerevisiae deletion strains, locus YOR290C, strain snf2, active compounds read low",1.02
same,normalized growth,"S. cerevisiae deletion strains, locus YOR316C, strain cot1, active compounds read low",0.979
same,normalized growth,"S. cerevisiae deletion strains, locus YPL051W, strain arl3, active compounds read low",1.01
same,normalized growth,"S. cerevisiae deletion strains, locus YPL078C, strain atp4, active compounds read low",1.01
same,normalized growth,"S. cerevisiae deletion strains, locus YPL106C, strain sse1, active compounds read low",1.06
same,normalized growth,"S. cerevisiae deletion strains, locus YPL240C, strain hsp82, active compounds read low",1.02
same,normalized growth,"S. cerevisiae deletion strains, locus YPL241C, strain CIN2, active compounds read low",0.974
same,normalized growth,"S. cerevisiae deletion strains, locus YPR119W, strain clb2, active compounds read low",0.987
same,normalized growth,"S. cerevisiae deletion strains, locus YPR141C, strain kar3, active compounds read low",0.97
same,normalized growth,"S. cerevisiae deletion strains, locus YPR163C, strain tif3, active compounds read low",0.952
same,normalized growth,"S. cerevisiae deletion strains, locus YPR167C, strain met16, active compounds read low",0.974
same,normalized growth,"S. cerevisiae deletion strains, strain wtn01, active compounds read low",0.908
same,normalized growth,"S. cerevisiae strains, strain wild type, active compounds read low",0.957
